Test results as given in PubChem BioAssay (NCI).
Compounds without any hit were thinned out: in the full panel of roughly 79,000, 15% have a hit. Values without a mark were called inactive. Calls of active or inactive are those of the source. Cut-off read from the data, not from the text of the source: active = growth inhibition above about 70%; inactive = the rest.

Assays:
[1] = NCI Yeast Anticancer Drug Screen. Data for the rad50 strain (AID 155);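 note: 0% = growth of vehicle-only cultures of the same strain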; conditions: S. cerevisiae rad50 strain growth inhibition, stronger effect = higher value
Summary of the method: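 Yeast carrying a defined DNA repair defect were exposed to test compounds, and growth was compared with vehicle-treated controls to give percent inhibition.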

[2] = NCI Yeast Anticancer Drug Screen. Data for the mec2-1 strain (AID 157); conditions: S. cerevisiae mec2-1 strain, stronger effect = higher value
Summary of the method: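 Vehicle-treated cultures served as reference for growth inhibition of compound-exposed mec2-1 yeast.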

[3] = NCI Yeast Anticancer Drug Screen. Data for the sgs1 mgt1 strain (AID 161);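 note: 0% = growth of cultures given vehicle only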; conditions: S. cerevisiae sgs1 mgt1 strain, stronger effect = higher value
Summary of the method: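 Genetically altered yeast, compound exposure, growth inhibition relative to vehicle.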

[4] = NCI Yeast Anticancer Drug Screen. Data for the cln2 rad14 strain (AID 165);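 note: 0% = growth equal to vehicle treated cultures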; conditions: S. cerevisiae cln2 rad14 strain, stronger effect = higher value
Summary of the method: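 Each compound was tested on cln2 rad14 yeast. Inhibition of growth was calculated against vehicle-exposed controls.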

[5] = NCI Yeast Anticancer Drug Screen. Data for the bub3 strain (AID 167); conditions: S. cerevisiae bub3 mutant strain, stronger effect = higher value
Summary of the method: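 Compounds were applied to a genetically altered yeast strain carrying a cell-cycle control defect. Growth inhibition was scored against vehicle-treated controls.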

[6] = NCI Yeast Anticancer Drug Screen. Data for the mlh1 rad18 strain (AID 175); conditions: S. cerevisiae mlh1 rad18 strain growth inhibition, stronger effect = higher value
Summary of the method: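 Vehicle-treated cultures served as the reference for growth inhibition in a yeast strain carrying DNA damage repair alterations exposed to each compound.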

[7] = at 5.0 µM (retest, dose inferred, filed as 0.5)
[8] = at 50.0 µM (retest, dose inferred, filed as 5.0)

Compound	growth inhibition [1, 7]	growth inhibition [1, 8]	growth inhibition ([1]; at 50.0 µM)	growth inhibition [2, 7]	growth inhibition [2, 8]	growth inhibition ([2]; at 50.0 µM)	growth inhibition [3, 7]	growth inhibition [3, 8]	growth inhibition ([3]; at 50.0 µM)	growth inhibition [4, 7]	growth inhibition [4, 8]	growth inhibition ([4]; at 50.0 µM)	growth inhibition [5, 7]	growth inhibition [5, 8]	growth inhibition ([5]; at 50.0 µM)	growth inhibition [6, 7]	growth inhibition [6, 8]	growth inhibition ([6]; at 50.0 µM)
c1ccc(N=c2sc3ccccc3sc2=Nc2ccccc2)cc1	94% (active)	32%	51%	56%	50%	32.4%	71% (active)	60%	21.8%	96% (active)	69%	59.5%	93% (active)	76% (active)	31.7%	93% (active)	56%	-16%
CCC(=O)OC1CCC(C2CCCCC2)CC1 (configuration not stated)	3%	8%	-4.95%	1%	2%	-9.55%	2%	5%	16.7%	5%	7%	-21.2%	65%	70% (active)	61.1%	4%	10%	36.8%
COc1ccc(C(C)c2cc3c(cc2O)OCO3)cc1 (configuration not stated)	7%	99% (active)	98.5% (active)	-8%	48%	98.7% (active)	-3%	56%	98.8% (active)	-23%	58%	97.1% (active)	-22%	76% (active)	98.5% (active)	7%	97% (active)	98% (active)
CCCCCCN(CCCCCC)CCCC(O)c1cccc2ccccc12 (configuration not stated)	-2%	-5%	99.2% (active)	2%	2%	99.3% (active)	0%	1%	99.2% (active)	0%	-3%	99.2% (active)	-2%	2%	97% (active)	1%	-3%	99.2% (active)
C[C@]12C/C(=C/C(F)(F)F)C(=O)C[C@@H]1CC[C@@H]1[C@@H]2CC[C@]2(C)[C@@H](C(=O)O)CC[C@@H]12	32%	91% (active)	31.5%	92% (active)	97% (active)	39.4%	87% (active)	95% (active)	72.1% (active)	24%	87% (active)	55.7%	89% (active)	95% (active)	26.1%	93% (active)	96% (active)	48.4%
O=C(NO)C(=O)Nc1cc(Cl)ccc1Cl	7%	57%	86.8% (active)	-8%	90% (active)	73% (active)	-3%	89% (active)	79.8% (active)	2%	94% (active)	74.5% (active)	-28%	94% (active)	85.9% (active)	-2%	94% (active)	77.7% (active)
COc1ccc(C(c2ccc(C(C)C)cc(OC)c2=O)c2ccc(C(C)C)cc(OC)c2=O)cc1	7%	54%	22.4%	-1%	39%	42.2%	6%	61%	13.2%	-2%	37%	10.2%	0%	16%	9%	-4%	41%	29.2%
CCCCCCCCCCCN1C(=O)c2ccccc2S1(=O)=O	-3%	78% (active)	-22.4%	-2%	54%	0.5%	0%	80% (active)	-11.4%	-14%	34%	58.8%	0%	79% (active)	9.4%	0%	95% (active)	32.4%
CCn1c2ccccc2c(=O)c2c(OC)ccc(OC)c21	2%	73% (active)	77.6% (active)	4%	51%	-1.7%	0%	94% (active)	81.5% (active)	-1%	24%	49.4%	28%	75% (active)	52.6%	-1%	87% (active)	89.8% (active)
